Rab9 prom act = qHTS Assay for Rab9 Promoter Activators. 320,000 tested, 2.8% active. Potency, µM (series often up to 9.22 µM), inactives show top-dose activation, negative = inhibition, hits mostly activators. Huh7 Rab9 promoter-luciferase reporter, luminescence, 24 h; note: % of control where 0% means no effect; nearly all actives have a fitted effect of over 60% in size
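Huh7 cells stably carrying a Rab9 promoter-luciferase reporter, 1500 cells per well in OP-MEM I with 10% FBS, treated with compound 24 hours at 37C. Luciferase activity read by luminescence after 10 minutes with Amplite reagent.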
NPC1 promoter act = qHTS Assay for NPC1 Promoter Activators. 320,000 tested, 2.4% active. Huh7 NPC1 promoter luciferase reporter, 24 h. Potency, µM (highest dose often 9.22 µM), for inactives: at the highest dose activation, hits mostly activators; note: % of control where 0% means no effect; nearly all actives have a fitted effect of over 60% in size
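Cells: Huh7 expressing luciferase under the NPC1 promoter, 1500/well. Seeded 2 h, compound added, incubated 24 h at 37 °C. Luciferase reagent, 10 min ambient, then luminescence.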
ELG1 genotoxic = qHTS screen for small molecules that induce genotoxicity in human embryonic kidney (HEK293T) cells expressing luciferase-tagged ELG1; HEK293T ELG1-luciferase reporter, luminescence, 16 h; Potency, µM (titrated, usually from 46 µM), without a hit: at the top dose activity change, positive = activation, actives largely listed as activators; 330,000 tested, 1.3% active; note: % of control where 0% means no effect; nearly all actives have a fitted effect of over 60% in size
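Step 1: seed 2,000 HEK293T ELG1-luciferase cells per well. Step 2: add compound or DMSO, incubate 16 hr at 37 °C. Step 3: ONE-Glo, 30 min at room temperature, read luminescence.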
FLuc modulator = qHTS profiling assay for firefly luciferase inhibitor/activator using purifed enzyme and Km concentrations of substrates (counterscreen for miR-21 project). 360,000 tested, 6.9% active. Potency, µM (titrated, usually from 57.5 µM), for inactives: top-dose activity change, negative = inhibition, actives largely listed as inhibitors. purified FLuc, Km substrates, luminescence inhibition;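 note: plate controls were vehicle for no effect and reference inhibitor for full effect; nearly all actives have a fitted effect of over 55% in size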
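Purified P. pyralis luciferase (10nM final) with 10uM D-luciferin and 10uM ATP (Km levels) in 50mM Tris acetate pH 7.5, 10mM Mg acetate, 0.01% Tween-20, 0.05% BSA; qHTS 6-point titration, ~60 µM downward; luminescence read.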
SMN2 splice up = qHTS Assay for Enhancers of SMN2 Splice Variant Expression; HEK293 SMN2-luciferase splicing reporter, luminescence, 30-36 h; Potency, µM (titrated, usually from 46.1 µM), without a hit: top-dose activity change, positive = activation, hits mostly activators; 210,000 tested, 2.8% active; AID 1458, 2008; note: % of control where 0% means no effect; nearly all actives have a fitted effect of over 55% in size
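HEK293 cells carry an SMN2 minigene-luciferase reporter in which exon 7 inclusion puts luciferase in frame. Cells were seeded at 2000 cells/well, attached for 10-12 hours, then exposed to compounds for 30-36 hours at 37C before ONE-Glo luminescence.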
ELG1 repair inh = qHTS screen for small molecules that inhibit ELG1-dependent DNA repair in human embryonic kidney (HEK293T) cells expressing luciferase-tagged ELG1; HEK293T ELG1-luciferase reporter, luminescence, 16 h; DNA damage induced by 5-fluorouridine; Potency, µM (titrated, usually from 46.1 µM), for inactives: at the top dose activity change, negative = inhibition, usual class: inhibitors; 330,000 tested, 2.3% active; AID 504467, 2011; note: % is set by controls: 0 for no effect and ±100 for the full control effect; nearly all actives have a fitted effect of over 55% in size
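Quantitative HTS, concentration-response format. 2,000 cells/well co-treated with 5-fluorouridine and compound, 16 hr in 5% CO2 at 37 °C; ONE-Glo luminescence read after 30 min.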
ELG1 FLuc counter = qHTS screen for small molecules that inhibit ELG1-dependent DNA repair: Hit Confirmation in Cell-Based Luciferin Assay; 350 tested, 3% active; AID 624247, 2012; cell-free firefly luciferase luminescence counter-screen, ViewLux; shares compounds with ELG1 repair inh; Potency, µM (top dose mostly 46.1 µM), for the others: at the highest dose activity change, negative = inhibition, hits mostly inhibitors; note: % is set by controls: 0 for no effect and ±100 for the full control effect
ELG1-Luc inh = HTS assay for small molecules that inhibit ELG1-dependent DNA repair in human embryonic kidney (HEK293T) cells expressing luciferase-tagged ELG1: Hit Confirmation. shares compounds with ELG1 repair inh. HEK293T ELG1-luciferase levels, luminescence; cells co-treated with 5-fluorouridine. Potency, µM (titrated, usually from 46.1 µM), for the others: at the highest dose activity change, negative = inhibition, actives largely listed as inhibitors. 670 tested, 68% active; note: % is set by controls: 0 for no effect and ±100 for the full control effect; nearly all actives have a fitted effect of over 55% in size
ELG1-Luc MMS = inhibits ELG1-dependent repair under MMS stimulation in HEK293T cells. Potency, µM (top dose mostly 46.1 µM), without a hit: at the highest dose activity change, negative = inhibition, most hits filed as inhibitors. AID 624249. shares compounds with ELG1 repair inh. HEK293T luciferase-tagged ELG1 level, MMS stimulated. 670 tested, 53% active; note: % is set by controls: 0 for no effect and ±100 for the full control effect; nearly all actives have a fitted effect of over 60% in size
ELG1 5-FU = qHTS screen for small molecules that inhibit ELG1-dependent DNA repair: Hit Confirmation with 5FU Viability; Potency, µM (series often up to 46.1 µM), for inactives: at the top dose activity change, negative = viability loss, actives largely listed as cytotoxic; cell viability with 5-FU, ELG1-dependent repair; 670 tested, under 10 active; shares compounds with ELG1 repair inh;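 note: ELG1-luc HEK293T cells cotreated with 5-fluorouridine at 10 µM final; viability measured 16 h after compound addition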
ELG1 MMS cell = qHTS screen for small molecules that inhibit ELG1-dependent DNA repair: Hit Confirmation with MMS Viability; 670 tested, 33% active; AID 624251, 2012; Cell viability with MMS, ELG1-dependent DNA repair; Potency, µM (series often up to 46.1 µM), for the others: top-dose activity change, negative = viability loss, actives largely listed as cytotoxic; shares compounds with ELG1 repair inh;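 note: ELG1-luc HEK293T cells co-treated with 10 µM MMS; viability read 16 h after compound addition; % is set by controls: 0 for no effect and ±100 for the full control effect; nearly all actives have a fitted effect of over 60% in size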
ELG1 unstim viab = qHTS screen for small molecules that inhibit ELG1-dependent DNA repair: Hit Confirmation with Unstimulated Viability Assay; shares compounds with ELG1 repair inh; cell viability counter-screen, unstimulated, luminescence; Potency, µM (top dose mostly 45.9 µM), for the others: at the top dose activity change, negative = loss of viability, usual class: cytotoxic; 900 tested, 8% active; AID 624252, 2012;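 note: compound exposure lasted 16 hours before reading; % is set by controls: 0 for no effect and ±100 for the full control effect; nearly all actives have a fitted effect of over 55% in size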
FLuc enzyme = qHTS screen for small molecules that inhibit ELG1-dependent DNA repair: Hit Confirmation in Biochemical Luciferin Assay. shares compounds with ELG1 repair inh. purified firefly luciferase, luminescence counter-screen. Potency, µM (series often up to 57.5 µM), for inactives: at the highest dose activity, negative = inhibition, actives largely listed as inhibitors. 350 tested, 10% active. AID 624253, 2012; note: % is set by controls: 0 for no effect and ±100 for the full control effect
* marks the source's active call; other numbers are inactive results; ? = inconclusive; nt = not tested or not shown; [ ] = dose if it differs, or a comment. An excerpt weighted towards active compounds, which were near 9.2% of everything screened. Calls come from the whole dose curve; as a rule, active = well fitted curve in the direction sought with a large enough effect; inconclusive = small, poorly fitted or top-dose-only effect, or another doubt; inactive = no such curve, though single readings can be large; an effect the other way counts as inactive or inconclusive. Potency is the fitted concentration of half-maximal effect.

SMILES	Rab9 prom act	NPC1 promoter act	ELG1 genotoxic	FLuc modulator	SMN2 splice up	ELG1 repair inh	ELG1 FLuc counter	ELG1-Luc inh	ELG1-Luc MMS	ELG1 5-FU	ELG1 MMS cell	ELG1 unstim viab	FLuc enzyme
Cc1cccc(N2C(=O)NC(=O)/C(=C\c3ccc(N4CCOCC4)cc3)C2=O)c1	1%	-5%	0%	?	nt	-16%	nt	nt	nt	nt	nt	nt	nt
O=S(=O)(O)F	nt	nt	nt	nt	-19%	nt	nt	nt	nt	nt	nt	nt	nt
CC(=O)OC[C@]12CCC(C)=C[C@H]1O[C@@H]1[C@H](O)[C@@H](OC(C)=O)[C@@]2(C)[C@]12CO2	-44%	-53%	-13%	-3%	nt	0.018µM*	?	0.028µM*	0.018µM*	0%	0.044µM*	?	-5%
Cc1c(C(=O)N2CCC(Cc3ccccc3)CC2)sc2ncnc(N3CCC(C)CC3)c12	0%	-5%	-1%	-10%	-33%	0%	2%	16µM*	?	10%	-12%	-4%	2%
CSCC[C@@H](N)P(C)(=O)O	nt	nt	nt	nt	-3%[9.22 µM]	nt	nt	nt	nt	nt	nt	nt	nt

Screening data as filed in PubChem BioAssay.
